IL-1B inflam inh: blocks inflammasome-driven IL-1 beta release. THP-1 LPS/ATP IL-1B secretion, AlphaLISA, 16 h; stronger effect = lower value. activity change, % at 57.5 µM. 360,000 tested, 4.7% active; in the data active means activity change below about -50%; inconclusive means mostly about -30% to -49%
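THP-1 cells pretreated 1 hr with compounds (up to 57.5 uM final), then stimulated with LPS (250 ng/mL final) plus ATP (1.25 mM final); secreted IL-1B measured by AlphaLISA after 16 hr, decreased signal indicating inhibition.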
HT1080 IDH1KD tx: HT-1080 IDH1 knockdown cell toxicity (counter line); HT-1080 IDH1 knockdown viability, ATP luminescence, 48 h; Potency, µM (top dose mostly 46.1 µM), inactives show at the top dose activity, negative = toxicity, actives largely listed as cytotoxic; 360,000 tested, 2% active;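 further: potency means the concentration at half of the fitted maximal effect; 0% = DMSO wells and -100% = cell-free medium wells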
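CellTiter-Glo luminescence after 48 h compound exposure at 37 degrees C of IDH1-knockdown HT-1080 cells in 5% FBS RPMI. %Activity scaled between DMSO wells and cell-free media wells, with curves fitted and assigned curve classes.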
TDP1 cell CPT: growth inhibition of DT40 Tdp1-/-;hTDP1 cells with camptothecin (screen for TDP1 inhibitors); chicken DT40 Tdp1-/-;hTDP1 cells + 20 nM CPT, ATP luminescence, 48 h; Potency, µM (titrated, usually from 46.2 µM), for inactives: top-dose activity change, negative = growth inhibition, usual class: inhibitors; 420,000 tested, 12% active; AID 686979; further: potency means the concentration at half of the fitted maximal effect; nearly all actives have a fitted effect of over 55% in size
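Chicken DT40 Tdp1-/- cells complemented with human TDP1, 400 cells/well, exposed to compounds plus 20 nM camptothecin for at least 48 h at 37 C; viability read as ATP content by CellTiter-Glo luminescence.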
TDP1 cell noCPT: qHTS for Inhibitors of human tyrosyl-DNA phosphodiesterase 1 (TDP1): qHTS in cells in absence of CPT. Potency, µM (series often up to 46.2 µM), for inactives: at the highest dose activity change, negative = growth inhibition, actives largely listed as inhibitors. 420,000 tested, 15% active. DT40 Tdp1-/- hTDP1 cells, no CPT, ATP luminescence, 48 h; further: potency means the concentration at half of the fitted maximal effect; nearly all actives have a fitted effect of over 55% in size
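Chicken DT40 Tdp1-/- cells stably complemented with human TDP1 were seeded at 400 cells/well with DMSO in place of 20 nM camptothecin. After compound pinning, cells grew at least 48 hr at 37 °C; viability read by CellTiter-Glo luminescence.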
ELG1 DNA repair: ELG1-dependent DNA repair inhibition; 330,000 tested, 2.3% active; Potency, µM (doses to about 46.1 µM), for inactives: at the top dose activity change, negative = inhibition, actives largely listed as inhibitors; HEK293T ELG1-luciferase reporter, luminescence, 16 h; DNA damage induced by 5-fluorouridine; further: potency means the concentration at half of the fitted maximal effect; nearly all actives have a fitted effect of over 55% in size
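Step one: seed 2,000 cells per well. Step two: pin-transfer compound or DMSO alongside 5-fluorouridine. Step three: incubate 16 hr, 37 °C, 5% CO2. Step four: add ONE-Glo, wait 30 min, read luminescence.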
HT1080NT lethal: kills 2HG-producing HT-1080-NT fibrosarcoma cells. HT-1080-NT fibrosarcoma viability, CellTiter-Glo ATP luminescence, 48 h. Potency, µM (top dose mostly 46.1 µM), for inactives: at the top dose activity, negative = less viability, actives largely listed as cytotoxic. 360,000 tested, 1.6% active. AID 686970;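 further: NT is the 2HG producing partner of a matched IDH1 knockdown line; potency means the concentration at half of the fitted maximal effect; 0% = DMSO-treated cells and -100% = media-only wells without cells; nearly all actives have a fitted effect of over 55% in size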
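Fibrosarcoma NT cells, 750 per well in 5% FBS RPMI, were exposed to compound for 48 hours. Viability: CellTiter-Glo luminescence.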
* hit, by the source's call; ? = inconclusive; . = not tested or not shown; [ ] = dose if it differs, or a comment. An excerpt weighted towards active compounds, which were near 19% of everything screened. Unless noted, the call rests on the fitted dose curve; in most records, active means well fitted curve in the direction sought with a large enough effect; inconclusive means small, poorly fitted or top-dose-only effect, or another doubt; inactive means no such curve, though single readings can be large; an effect the other way counts as inactive or inconclusive. Unless noted, on the % scale 0 is the no-effect control and ±100 the full control effect.

SMILES	IL-1B inflam inh	HT1080 IDH1KD tx	TDP1 cell CPT	TDP1 cell noCPT	ELG1 DNA repair	HT1080NT lethal
CN1C(=O)Cc2cc(S(=O)(=O)N3CCN(c4cccc(C(F)(F)F)c4)CC3)ccc21	8.8	-1.6%	-29.6%	-10.5%	7.8%	?
Cc1ccc(C(C)C)c(OCC(=O)Nc2ccc(-c3nc4ncccc4o3)cc2C)c1	.	.	-1.1%	-13.7%	.	.
OCC1(CCc2ccccc2)CCN(Cc2ccc(OC(F)F)cc2)CC1	-21.3	?	?	?	?	?
COc1cc(/C=N/NC(=O)c2nnn(-c3nonc3N)c2C(C)C)ccc1OCc1ccc(F)cc1	?	11.6µM*	?	20.6µM*	?	?
CCOC(=O)c1[nH]c2ccc(Br)cc2c1NC(=O)CCN1CCCC(C)C1 (stereo not drawn)	.	.	.	.	-3.4%	.
CCC12CN3CC(CC)(CN(C1)C3c1c[nH]c3ccccc13)C2=O (stereo not drawn)	.	.	-84.7%	16.4µM*	.	.
O=C1NC2(CCCCC2)C(=O)N1c1cccc(Cl)c1	-8.3	-1.5%	0.2%	-7.0%	23.6%	0.0%
COCOCCn1cc(CN2CCS(=O)(=O)N(Cc3ccc(-c4ccc(Cl)nc4)cc3)C(CC(C)C)C2=O)nn1 (stereo not drawn)	-7.0	1.6%	?	?	.	-26.0%
O=C(NC(Cc1ccccc1)C(=O)O)/C(=C/c1cccc([N+](=O)[O-])c1)NC(=O)c1ccco1 (stereo not drawn)	21.1	9.4%	11.9%	1.0%	3.0%	13.5%
CN(C)C(=O)CCC(=O)N1CCCC(C(=O)c2ccc3c4c(cccc24)CC3)C1 (stereo not drawn)	-7.9	-1.3%	?	14.6µM*	?	-17.9%
N#C/C(=C\c1ccccn1)c1ccccn1	-94.2*	-18.3%	23.1µM*	14.6µM*	?	-15.2%
CC1=NN(c2nc3ccccc3[nH]2)C(=O)C1Cc1ccccc1 (stereo not drawn)	61.9	?	1.03µM*	1.3µM*	?	2.06µM*
CCn1c(/C=C/c2ccccc2Cl)nc2ccccc2c1=O	?	0.0%	?	16.4µM*	?	-4.8%
O=C(c1ccc(F)cc1)C1CCN(C(=O)NCc2ccccc2)CC1	-4.7	-0.6%	16.4µM*	23.1µM*	?	-14.5%
CCC(=O)N1CCCc2cc(S(=O)(=O)N3CCC(C(=O)NC4CCCCC4)CC3)ccc21	.	.	-2.6%	-19.6%	.	.
Cn1c(SCc2ccc(Br)cc2)nc2c([nH]c3ccccc32)c1=O	.	.	-4.9%	9.4%	.	.
CC(=O)N1C=Cc2c(c(C)c3c([nH]c4ccccc43)c2C)C1	.	.	.	.	-2.3%	.
COC(=O)c1cc(S(=O)(=O)N2CCC(c3cc(OC)ccc3OC)C2)c[nH]1 (stereo not drawn)	-5.2	-13.3%	13µM*	?	?	-17.7%
O=C(CCC1N=C2c3ccccc3N=C(SCc3cccc(F)c3)N2C1=O)NCCc1ccccc1 (stereo not drawn)	.	.	20.6µM*	?	.	.
OCCOCCn1c(C(CO)Nc2nc(-c3cccc(Br)c3)cs2)nc2ccccc21 (stereo not drawn)	-23.3	-14.5%	?	18.4µM*	.	-10.0%
COCCNc1oc(-c2ccc(Cl)cc2)nc1C#N	-55.9*	-0.2%	0.9%	-3.8%	?	0.9%
COc1ccc(/C=C/CN2CCN(Cc3ccccc3)C(CCO)C2)cc1 (stereo not drawn)	-8.2	-16.9%	-6.9%	-22.2%	-3.8%	-3.4%
Cc1ccccc1NC(=S)NCc1ccc2[nH]c3c(c2c1)CCCC3	-12.0	-4.9%	?	20.6µM*	?	-15.7%
COCOCCn1cc(CN2CCS(=O)(=O)N(Cc3ccc(-c4ccc(Cl)cc4)cc3)C(C)C2=O)nn1 (stereo not drawn)	-14.9	-10.3%	23.1µM*	20.6µM*	.	-20.6%
Cc1cc(C)c2cc(C#N)c(SCC(=O)Nc3cc(C)on3)nc2c1	12.8	27.5%	?	?	8.3%	?
SMILES	IL-1B inflam inh	HT1080 IDH1KD tx	TDP1 cell CPT	TDP1 cell noCPT	ELG1 DNA repair	HT1080NT lethal
CCCC[C@@H]1C=C(C(=O)O)[C@H](c2ccc(Cl)cc2)N1S(=O)(=O)c1ccc(C)cc1	7.7	-0.7%	-0.6%	-12.3%	6.2%	-5.5%
CN(Cc1ccc(C(C)(C)C)cc1)C(=O)c1ccc2c(c1)OCO2	-18.0	-12.1%	-11.2%	?	14.0%	-2.3%
CN1CCN(c2ncnc3c2[nH]c2ccc(F)cc23)CC1	-21.0	-22.7%	?	?	-11.6%	0.3%
COc1ccc(Cn2ccc3nc(C)c(C(=O)NCc4ccc(F)cc4)cc3c2=O)cc1	.	.	-27.0%	?	.	.
C/C(Cl)=C\C[N+](C)(C)CC(=O)OCCc1ccccc1	-10.7	8.2%	-0.5%	-14.6%	13.9%	0.6%
CCOc1ccc(NC(=O)COC(=O)c2ccccc2OCC(=O)N(C)C)cc1	.	.	-16.1%	-12.9%	.	.
CC1=CC(C)(C)N(C(=O)CSc2nnc(-c3ccc(C)cc3)o2)c2ccc(C)cc21	5.3	-7.3%	?	18.4µM*	-9.2%	-1.7%
CC1(C)N=C(c2ccc(F)cc2)C(=O)N1CC(=O)Nc1ccccc1Cl	.	.	?	16.4µM*	.	.
Cc1ccc(NC(=O)c2cc(S(=O)(=O)Nc3ccc(C)cc3)cs2)cc1	-77.9*	-17.3%	23.1µM*	23.1µM*	.	-6.4%
O=C1NC(=O)c2cc(Nc3ccccc3)c(Nc3ccccc3)cc21	.	-19.3%	?	12.6µM*	.	-3.9%
COc1ccc(C2NC(c3ccc(OC)cc3)C(c3ccccc3)C(=O)C2c2ccccc2)cc1 (stereo not drawn)	-5.5	-14.5%	-22.6%	20.6µM*	6.6%	0.8%
COC(=O)[C@]1(Cc2ccccc2)N[C@H](c2ccc(-c3ccc(F)cc3)cc2)[C@@H]2C(=O)N(C)C(=O)[C@@H]21	?	-4.9%	18.4µM*	16.4µM*	-29.0%	-0.7%
COc1ccc(CNC(=O)CCCn2c(SCC#N)nc3cc4c(cc3c2=O)OCO4)cc1	12.1	2.3%	-11.9%	-15.9%	23.1µM*	7.4%
COc1ccc(NS(=O)(=O)c2ccc(C)c(C(=O)OC(C)C(=O)N3CCOCC3)c2)cc1 (stereo not drawn)	33.9	-15.3%	-28.4%	?	-10.7%	-5.3%
NNC(=O)CSc1c(-c2ccccc2)c2cc(Cl)ccc2[nH]c1=O	-18.1	-2.4%	1.8%	?	22.5%	-2.3%

Bioassay records: PubChem, National Center for Advancing Translational Sciences (NCATS)
